A short description of assay [1]: ATG_AP_2_CIS: Attagene CIS-FACTORIAL HepG2 Assay for human Activator Protein 2 (AP-2) (AID 2282932). Particulars: HepG2 AP-2 cis-reporter, Attagene transcription factor profiling; actives raise or lower the signal. The procedure, abridged: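 Assay in transfected HepG2 with promoter-regulated reporters, 24 h incubation after dosing. Signal is reporter mRNA fluorescence (RT-PCR, capillary electrophoresis), analysed for both increases and decreases relative to DMSO controls.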

Assay [2] has as its target Transcription factor E2F1 (Homo sapiens) (UniProt Q01094). As to the kind of experiment: ATG_E2F_CIS: Attagene CIS-FACTORIAL HepG2 Assay for human E2F Transcription Factor 1 (AID 2282935). Particulars: HepG2 Attagene cis-reporter, E2F reporter RNA transcripts; actives raise or lower the signal. The procedure, abridged: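 In this cis-factorial format, endogenous factor activity drives transfected reporters in HepG2; transcripts collected at 24 h are quantified by fluorescence after RT-PCR and capillary separation.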

A short description of assay [3]: ATG_M_61_CIS: Attagene CIS-FACTORIAL HepG2 Assay for M61 Transcription Factor (Internal Marker) (AID 2282937). Particulars: HepG2 Attagene CIS-FACTORIAL M61 internal marker reporter; actives raise or lower the signal. The procedure, abridged: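 Readout is reporter mRNA by RT-PCR, fluorescent primer extension and capillary electrophoresis, with gain or loss fitted relative to DMSO. Transfected HepG2 cells carrying endogenous-TF-driven cis reporters were exposed to chemicals for 24 hours.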

A short description of assay [4]: ATG_EGR_CIS: Attagene CIS-FACTORIAL HepG2 Assay for human Early Growth Response 1 (EGR1) (AID 2282938). The settings on record: HepG2 Attagene CIS-FACTORIAL EGR reporter mRNA; actives raise or lower the signal. The procedure, abridged: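 After 24 h compound exposure, RNA from reporter-transfected HepG2 cells was reverse-transcribed, PCR-amplified, fluorescently labelled and resolved by capillary electrophoresis. EGR1 reporter transcript changes, up or down, were fitted against DMSO, reflecting endogenous transcription-factor activity.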

Assay [5] concerns the target Hepatocyte nuclear factor 3-beta (Homo sapiens) (UniProt Q9Y261). As to the kind of experiment: ATG_FoxA2_CIS: Attagene CIS-FACTORIAL HepG2 Assay for human Forkhead box A2 (FOXA2) (AID 2282942). Particulars: HepG2 cis-reporter transcription factor activity, 24 h; actives raise or lower the signal. The procedure, abridged: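 Endogenous transcription factor activity is captured via cis-element-driven reporter transcripts in transfected HepG2. Total RNA taken at 24 h post-dosing; labelled RT-PCR products resolved by capillary electrophoresis. Gain or loss fitted versus DMSO.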

Assay [6] in a line: ATG_FoxO_CIS: Attagene CIS-FACTORIAL HepG2 Assay for human Forkhead box O (FoxO) (AID 2282943). Particulars: HepG2 Attagene cis-reporter, FoxO element, mRNA; actives raise or lower the signal. The method in brief: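 24 h chemical exposure, HepG2 with transient cis-MRTU transfection. RNA extraction, oligo(dT) RT, reporter-specific PCR, primer-extension labelling, HpaI digestion, CE fragment analysis; bidirectional fit, DMSO baseline.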

Assay [7] deals with Hypoxia-inducible factor 1-alpha (Homo sapiens) (UniProt Q16665). As to the kind of experiment: ATG_HIF1a_CIS: Attagene CIS-FACTORIAL HepG2 Assay for human Hypoxia Inducible Factor 1 (HIF1A) (AID 2282951). The settings on record: HepG2 Attagene cis-factorial HIF1a reporter transcription; actives raise or lower the signal. The procedure, abridged:
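Activity is fitted in both directions relative to DMSO. Reporter transcripts are read by RT-PCR, fluorescent primer extension and capillary electrophoresis after 24 h chemical treatment. The cells are HepG2 carrying transiently transfected cis-element-driven reporter units responding to endogenous factors.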

Assay [8] can be described thus: ATG_RORE_CIS: Attagene CIS-FACTORIAL HepG2 Assay for human RAR-related Orphan Receptor Element (RORE) (AID 2282959). The settings on record: HepG2 Attagene cis-factorial RORE reporter, mRNA; actives raise or lower the signal. The method in brief:
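RORE reporter transcripts reflecting endogenous factor activity were read after 24 h compound exposure of transfected HepG2 cells, using reverse transcription, PCR, fluorescent labelling and capillary electrophoresis sizing. Gain or loss fitted against DMSO.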

Assay [9] in a line: ATG_TGFb_CIS: Attagene CIS-FACTORIAL HepG2 Assay for human Transforming Growth Factor (TGF) (AID 2282967). Particulars: HepG2 Attagene CIS TGFb reporter, mRNA transcription; actives raise or lower the signal. The procedure, abridged: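 HepG2 cells transiently transfected with cis-promoter-driven multiplexed reporter units; 24 h compound exposure. Reporter mRNA measured by RT-PCR, 6-FAM labeling, HpaI digestion and capillary electrophoresis; bidirectional fit versus DMSO baseline.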

Assay [10] can be described thus: ATG_VDRE_CIS: Attagene CIS-FACTORIAL HepG2 Assay for human Vitamin D Receptor Element (VDRE) (AID 2282968). Particulars: HepG2 VDRE cis-reporter transcription, actives raise or lower the signal. The method in brief:
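Transfected HepG2 reporter cells, chemical treatment 24 h. RNA isolated, cDNA amplified with reporter-specific primers, products analysed by capillary electrophoresis. Endpoint fitted in both directions versus DMSO.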

Assay [11] concerns the target X-box-binding protein 1 (Homo sapiens) (UniProt P17861). As to the kind of experiment: ATG_Xbp1_CIS: Attagene CIS-FACTORIAL HepG2 Assay for human X-box Binding Protein 1 (XBP1) (AID 2282972). The settings on record: HepG2 XBP1 cis-element reporter, Attagene multiplex; actives raise or lower the signal. The procedure, abridged:
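Reporter transcripts were quantified by RT-PCR with fluorescent primer extension and capillary electrophoresis after 24 h chemical exposure. Cells: transiently transfected HepG2 carrying cis-regulated reporter constructs; data fitted bidirectionally relative to DMSO.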

The target of assay [12] is Transcriptional activator Myb (Homo sapiens) (UniProt P10242). As to the kind of experiment: ATG_Myb_CIS: Attagene CIS-FACTORIAL HepG2 Assay for human Myeloblastosis (Myb) Proto-Oncogene Transcription Factor (AID 2282986). The settings on record: HepG2 Attagene CIS-FACTORIAL Myb reporter transcription; actives raise or lower the signal. The procedure, abridged:
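Reporter mRNA is quantified by RT-PCR and capillary electrophoresis 24 h after dosing HepG2 cells transfected with cis-regulated reporter units, which track endogenous transcription factor activity. Gain and loss of signal are fitted versus DMSO baseline.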

Assay [13] has as its target Nuclear respiratory factor 1 (Homo sapiens) (UniProt Q16656). As to the kind of experiment: ATG_NRF1_CIS: Attagene CIS-FACTORIAL HepG2 Assay for human Nuclear Respiratory Factor 1 (NRF1) Orphan Gene (AID 2282987). Particulars: HepG2 NRF1 cis-element reporter, Attagene multiplex; actives raise or lower the signal. The method in brief: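 Endogenous NRF1-driven reporter transcription in transfected HepG2 cells after 24 h treatment. Readout: RT-PCR products, 6-FAM labelled and resolved by capillary electrophoresis; changes fitted both directions relative to DMSO.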

A short description of assay [14]: ATG_NFI_CIS: Attagene CIS-FACTORIAL HepG2 Assay for human Nuclear Factor I (NFI) (AID 2282989). Particulars: HepG2 cis-regulatory reporter, NFI response element transcription; actives raise or lower the signal. The procedure, abridged: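 HepG2 cells transiently transfected with cis-element-driven multiplexed reporter transcription units, dosed for 24 h. Reporter mRNA quantified by RT-PCR, fluorescent labelling, HpaI digestion and capillary electrophoresis; bidirectional fit versus DMSO baseline.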

Assay [15] has as its target Myc proto-oncogene protein (Homo sapiens) (UniProt P01106). Kind of assay: ATG_Myc_CIS: Attagene CIS-FACTORIAL HepG2 Assay for human Myelocytomatosis (Myc) Proto-Oncogene Transcription Factor (AID 2282990). The settings on record: HepG2, Attagene cis-reporter transcription factor activity; actives raise or lower the signal. The procedure, abridged:
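DMSO-normalised, bidirectionally fitted reporter mRNA signal. HepG2 cells transfected with cis reporter constructs, treated 24 h; transcripts detected by RT-PCR, 6-FAM primer extension and CE.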

The target in assay [16] is Cellular tumor antigen p53 (Homo sapiens) (UniProt P04637). As to the kind of experiment: ATG_p53_CIS: Attagene CIS-FACTORIAL HepG2 Assay for human p53 Transcription Factor (AID 2282994). The settings on record: HepG2 p53 cis-element reporter, Attagene mRNA; actives raise or lower the signal. The method in brief: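 Endogenous p53 activity read in transiently transfected HepG2 from a cis-element-driven reporter transcript after 24 h exposure. RNA reverse-transcribed, PCR-amplified, fluorescently labelled and sized by capillary electrophoresis; gain or loss fitted against DMSO baseline.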

Assay [17] concerns the target Nuclear receptor subfamily 1 group I member 2 (Homo sapiens) (UniProt O75469). As to the kind of experiment: ATG_PXR_TRANS: Attagene TRANS-FACTORIAL HepG2 Assay for human Pregnane X Receptor (PXR) (AID 2283008; active means hit-call score of the fitted dose curve at least 0.9, where 1 is the maximum). The procedure, abridged: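 Transactivation by exogenous PXR–GAL4 fusion measured as reporter transcript induction after 24 h compound treatment of transfected human HepG2 cells. Read-out via RT-PCR and capillary electrophoresis of labelled fragments, fitted upward relative to DMSO.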

A short description of assay [18]: ATG_XTT_Cytotoxicity: Cytotoxicity Assessment in the Attagene TRANS-FACTORIAL HepG2 Assay (AID 2283584; active means hit-call score of the fitted dose curve at least 0.9, where 1 is the maximum). The procedure, abridged: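 24 h chemical exposure of reporter-transfected HepG2; XTT signal loss vs DMSO indicates cytotoxicity.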
Assay [19] has as its target Cellular tumor antigen p53 (Homo sapiens) (UniProt P04637). Kind of assay: TOX21_p53_BLA_p2_ratio: Tox21 HCT-116 p53 Agonism Beta-lactamase Assay, Ratio, Phase 2 (AID 2283592; active means hit-call score of the fitted dose curve at least 0.9, where 1 is the maximum). The method in brief:
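DMSO-normalized, positive-direction endpoint derived from the 460 nm/530 nm FRET ratio in HCT116 p53 beta-lactamase reporter cells exposed 16 h at 37C and loaded with CCF4-AM for 2 h.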

Assay [20] can be described thus: ATG_Ets_CIS: Attagene CIS-FACTORIAL HepG2 Assay for human Erythroblast Transformation Specific (ETS) (AID 2282941). Particulars: HepG2 ETS cis-reporter transcription, actives raise or lower the signal. The procedure, abridged:
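Endogenous transcription factor activity read as reporter mRNA via RT-PCR and capillary electrophoresis, with gain or loss fitted bidirectionally against DMSO. Human HepG2 liver cells, transiently transfected CIS reporter constructs, 24 h exposure.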

A word on the AC50: it is the midpoint of the concentration-response curve, whichever way the signal moves.

Records with an inconclusive call do not appear. Activity calls are given as the source filed them. How the source made its calls, unless noted: active means hit-call score of the fitted dose curve at least 0.9, where 1 is the maximum; inactive means score below 0.9.

Chain of Transcriptional activator Myb (Homo sapiens) (P10242 whole entry, looked up): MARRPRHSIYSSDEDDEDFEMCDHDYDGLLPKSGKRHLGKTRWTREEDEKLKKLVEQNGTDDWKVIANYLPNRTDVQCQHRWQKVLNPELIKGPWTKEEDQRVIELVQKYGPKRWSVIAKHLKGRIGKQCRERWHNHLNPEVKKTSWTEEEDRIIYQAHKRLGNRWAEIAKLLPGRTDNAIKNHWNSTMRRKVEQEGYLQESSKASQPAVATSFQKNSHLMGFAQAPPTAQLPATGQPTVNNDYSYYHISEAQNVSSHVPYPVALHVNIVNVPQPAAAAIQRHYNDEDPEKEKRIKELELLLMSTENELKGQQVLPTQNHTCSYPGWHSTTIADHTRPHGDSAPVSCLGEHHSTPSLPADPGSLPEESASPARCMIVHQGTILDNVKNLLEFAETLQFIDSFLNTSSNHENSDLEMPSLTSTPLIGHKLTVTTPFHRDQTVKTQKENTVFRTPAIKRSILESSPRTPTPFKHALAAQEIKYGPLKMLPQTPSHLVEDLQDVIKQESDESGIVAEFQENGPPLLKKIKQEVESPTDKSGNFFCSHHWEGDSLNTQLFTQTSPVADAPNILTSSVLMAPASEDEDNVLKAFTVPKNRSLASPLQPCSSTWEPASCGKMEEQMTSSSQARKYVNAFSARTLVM
Chain of Nuclear respiratory factor 1 (Homo sapiens) (Q16656 whole entry, looked up): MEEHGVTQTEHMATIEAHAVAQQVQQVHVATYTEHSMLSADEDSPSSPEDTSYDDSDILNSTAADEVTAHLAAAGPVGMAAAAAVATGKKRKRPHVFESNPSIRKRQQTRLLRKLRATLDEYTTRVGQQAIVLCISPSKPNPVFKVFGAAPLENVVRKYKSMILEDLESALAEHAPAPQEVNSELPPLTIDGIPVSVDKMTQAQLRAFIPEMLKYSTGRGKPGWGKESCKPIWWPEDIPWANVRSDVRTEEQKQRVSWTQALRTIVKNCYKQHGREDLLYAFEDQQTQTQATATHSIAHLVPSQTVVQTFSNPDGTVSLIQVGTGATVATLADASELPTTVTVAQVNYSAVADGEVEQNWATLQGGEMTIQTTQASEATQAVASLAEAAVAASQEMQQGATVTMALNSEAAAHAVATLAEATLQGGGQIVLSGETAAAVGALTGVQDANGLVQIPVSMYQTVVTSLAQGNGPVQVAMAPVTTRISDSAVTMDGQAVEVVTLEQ
Chain of Cellular tumor antigen p53 (Homo sapiens) (P04637 whole entry, looked up): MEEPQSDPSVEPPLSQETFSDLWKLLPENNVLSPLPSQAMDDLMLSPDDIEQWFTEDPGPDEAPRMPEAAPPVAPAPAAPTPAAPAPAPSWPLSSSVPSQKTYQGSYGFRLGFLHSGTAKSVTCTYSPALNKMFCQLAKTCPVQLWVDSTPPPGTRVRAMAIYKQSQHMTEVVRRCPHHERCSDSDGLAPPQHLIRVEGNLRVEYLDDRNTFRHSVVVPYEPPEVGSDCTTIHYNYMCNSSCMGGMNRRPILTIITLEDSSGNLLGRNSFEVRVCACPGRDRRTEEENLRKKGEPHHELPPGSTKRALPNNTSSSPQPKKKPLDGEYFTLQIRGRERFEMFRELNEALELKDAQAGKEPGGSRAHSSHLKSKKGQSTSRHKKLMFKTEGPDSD
Chain of Nuclear receptor subfamily 1 group I member 2 (Homo sapiens) (O75469 whole entry, looked up, the tested form may be a part): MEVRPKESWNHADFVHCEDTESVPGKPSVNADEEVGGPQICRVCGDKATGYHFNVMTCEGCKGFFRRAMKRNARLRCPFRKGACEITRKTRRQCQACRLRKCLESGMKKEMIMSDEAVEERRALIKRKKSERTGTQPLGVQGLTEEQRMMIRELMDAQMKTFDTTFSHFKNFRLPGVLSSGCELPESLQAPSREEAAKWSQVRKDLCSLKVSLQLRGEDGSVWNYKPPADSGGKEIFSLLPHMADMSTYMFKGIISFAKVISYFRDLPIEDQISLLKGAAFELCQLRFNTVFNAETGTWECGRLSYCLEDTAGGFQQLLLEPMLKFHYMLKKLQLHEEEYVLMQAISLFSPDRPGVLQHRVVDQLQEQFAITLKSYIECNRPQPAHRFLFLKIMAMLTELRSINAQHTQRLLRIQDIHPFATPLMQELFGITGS
Chain of Hepatocyte nuclear factor 3-beta (Homo sapiens) (Q9Y261 whole entry, looked up): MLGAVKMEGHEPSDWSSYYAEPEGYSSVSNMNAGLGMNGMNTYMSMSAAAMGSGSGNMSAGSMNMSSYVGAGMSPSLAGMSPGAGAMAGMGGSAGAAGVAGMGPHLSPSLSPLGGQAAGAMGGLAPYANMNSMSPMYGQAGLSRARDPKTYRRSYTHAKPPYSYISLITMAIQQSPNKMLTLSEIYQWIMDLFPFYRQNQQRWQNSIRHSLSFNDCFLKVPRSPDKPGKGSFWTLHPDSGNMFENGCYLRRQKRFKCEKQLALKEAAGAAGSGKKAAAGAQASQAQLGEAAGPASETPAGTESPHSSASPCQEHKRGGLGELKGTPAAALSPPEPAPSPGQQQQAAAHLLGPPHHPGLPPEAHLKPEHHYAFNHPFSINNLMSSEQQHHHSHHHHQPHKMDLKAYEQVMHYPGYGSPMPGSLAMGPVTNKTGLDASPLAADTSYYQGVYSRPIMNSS
Chain of Myc proto-oncogene protein (Homo sapiens) (P01106 whole entry, looked up): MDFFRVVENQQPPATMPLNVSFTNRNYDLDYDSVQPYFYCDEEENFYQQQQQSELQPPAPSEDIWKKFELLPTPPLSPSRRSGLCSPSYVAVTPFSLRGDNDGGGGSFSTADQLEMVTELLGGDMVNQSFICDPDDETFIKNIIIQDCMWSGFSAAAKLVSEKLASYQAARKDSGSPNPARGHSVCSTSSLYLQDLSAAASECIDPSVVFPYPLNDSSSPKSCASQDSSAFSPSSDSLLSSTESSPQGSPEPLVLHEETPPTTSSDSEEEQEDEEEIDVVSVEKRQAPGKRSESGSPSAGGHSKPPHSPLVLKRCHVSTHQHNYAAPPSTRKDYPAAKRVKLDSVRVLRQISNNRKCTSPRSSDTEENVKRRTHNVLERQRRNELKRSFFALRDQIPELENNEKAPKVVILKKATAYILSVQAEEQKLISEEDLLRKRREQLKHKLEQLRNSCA
Chain of Hypoxia-inducible factor 1-alpha (Homo sapiens) (Q16665 whole entry, looked up): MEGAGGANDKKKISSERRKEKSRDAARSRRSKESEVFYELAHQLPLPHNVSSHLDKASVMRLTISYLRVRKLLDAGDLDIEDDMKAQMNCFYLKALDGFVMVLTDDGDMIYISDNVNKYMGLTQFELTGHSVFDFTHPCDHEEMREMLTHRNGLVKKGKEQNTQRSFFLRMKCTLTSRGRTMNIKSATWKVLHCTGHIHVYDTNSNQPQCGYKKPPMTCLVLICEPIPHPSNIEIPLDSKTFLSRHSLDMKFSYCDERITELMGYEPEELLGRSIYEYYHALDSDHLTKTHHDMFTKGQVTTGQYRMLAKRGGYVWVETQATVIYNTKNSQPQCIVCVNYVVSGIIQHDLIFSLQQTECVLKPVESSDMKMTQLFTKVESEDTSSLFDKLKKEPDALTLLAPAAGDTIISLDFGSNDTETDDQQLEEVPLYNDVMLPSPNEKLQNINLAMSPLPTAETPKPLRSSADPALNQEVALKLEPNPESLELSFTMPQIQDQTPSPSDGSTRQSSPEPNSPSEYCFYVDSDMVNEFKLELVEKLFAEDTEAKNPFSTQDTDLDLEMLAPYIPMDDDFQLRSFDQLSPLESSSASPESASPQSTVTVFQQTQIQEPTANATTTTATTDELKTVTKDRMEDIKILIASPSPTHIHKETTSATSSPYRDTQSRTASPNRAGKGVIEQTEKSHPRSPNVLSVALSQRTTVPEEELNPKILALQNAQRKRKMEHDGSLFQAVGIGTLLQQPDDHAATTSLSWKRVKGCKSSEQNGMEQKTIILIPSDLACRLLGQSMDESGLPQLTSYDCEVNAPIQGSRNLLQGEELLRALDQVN
Chain of X-box-binding protein 1 (Homo sapiens) (P17861 whole entry, looked up): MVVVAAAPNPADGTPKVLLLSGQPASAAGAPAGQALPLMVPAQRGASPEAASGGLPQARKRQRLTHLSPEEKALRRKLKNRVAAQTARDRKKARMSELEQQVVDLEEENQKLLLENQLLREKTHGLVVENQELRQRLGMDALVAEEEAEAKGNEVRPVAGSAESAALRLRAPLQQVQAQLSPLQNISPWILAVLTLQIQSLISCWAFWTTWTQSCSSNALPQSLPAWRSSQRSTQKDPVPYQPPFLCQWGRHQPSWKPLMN
Chain of Transcription factor E2F1 (Homo sapiens) (Q01094 whole entry, looked up): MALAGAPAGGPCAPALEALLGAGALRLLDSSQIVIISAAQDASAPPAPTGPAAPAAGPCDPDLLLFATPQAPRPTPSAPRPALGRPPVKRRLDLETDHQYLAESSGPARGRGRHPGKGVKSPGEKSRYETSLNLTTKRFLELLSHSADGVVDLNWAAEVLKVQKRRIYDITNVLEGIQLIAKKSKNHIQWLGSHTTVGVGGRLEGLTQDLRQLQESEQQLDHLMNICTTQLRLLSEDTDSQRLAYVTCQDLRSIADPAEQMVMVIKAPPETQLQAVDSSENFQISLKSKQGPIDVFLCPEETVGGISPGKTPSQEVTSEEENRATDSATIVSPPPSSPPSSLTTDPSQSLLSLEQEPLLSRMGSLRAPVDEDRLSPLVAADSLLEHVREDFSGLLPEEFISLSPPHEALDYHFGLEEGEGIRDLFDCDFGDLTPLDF

Consider `O=C1NC(=O)C2CC=CCC12` (centres undefined), for which the molecule was called inactive in assay [1], in assay [2], in assay [3], in assay [4], in assay [5] and in [6]. For the same molecule, the call in [7], in [8], in assay [9], in assay [10], in assay [11] and in assay [12] was inactive. Besides, the molecule was classed as inactive in [13], in [14], in assay [15], in [16], in assay [17] and in assay [18]. Also, in [19], the outcome was inactive.
Regarding `c1ccc(CNc2ncnc3nc[nH]c23)cc1`, the result in [1], in assay [3], in assay [4], in assay [20], in [5] and in assay [8] was inactive. The outcome in assay [9], in [10], in assay [11], in assay [12], in [13] and in assay [14] was inactive. Also, the molecule was classed as inactive in assay [15], in assay [16], in assay [17] and in [18].
As for `O=C(O)c1nc(Cl)c(Cl)c(Cl)c1Cl`, the outcome in assay [1], in assay [2], in [4], in assay [20], in assay [5] and in assay [6] was inactive. Besides, the call in assay [7], in assay [8], in assay [9], in assay [10], in assay [11] and in [12] was inactive. For the same molecule, the call in assay [13], in assay [14], in assay [15] and in assay [17] was inactive.
For the molecule `CCCCCCCCCCCCCCCCCC[N+](C)(C)C`, the half-maximal activity concentration (AC50) in assay [1] was 38.6 µM (active); in assay [5], 45.4 µM (active); in assay [6], 42 µM (active); in assay [9] it was 6.12 µM (active); in assay [10] it was 6.1 µM (active); in assay [12], 6.05 µM (active). The AC50 is 16.8 µM (active) in assay [13], 41.5 µM (active) in assay [15], 25 µM (active) in assay [17] and 73.2 µM (active) in [19]. For the same molecule, the result in assay [3], in [4], in assay [7], in assay [8], in assay [11] and in assay [14] was inactive. Moreover, the result in [16] and in assay [18] was inactive.

For the origin of these results see PubChem BioAssay (EPA / NIEHS).
